Measurements from PubChem BioAssay (NCATS).
Inconclusive results are not listed. Active and inactive are the calls of the source. Unless noted, calls come from the whole dose curve; as a rule, active = well fitted curve in the direction sought with a large enough effect; inconclusive = small, poorly fitted or top-dose-only effect, or another doubt; inactive = no such curve, though single readings can be large; an effect the other way counts as inactive or inconclusive.

How the values were obtained:
[1] = target: Lysosomal acid glucosylceramidase (Homo sapiens) (UniProt P04062); test: Glucocerebrosidase-p2 (AID 348; in the data active = potency below about 10 µM; note: potency is the fitted concentration of half-maximal effect); details: purified GBA, blue fluorogenic substrate, 40 min
Sequence of Lysosomal acid glucosylceramidase (Homo sapiens) (P04062 whole entry, looked up): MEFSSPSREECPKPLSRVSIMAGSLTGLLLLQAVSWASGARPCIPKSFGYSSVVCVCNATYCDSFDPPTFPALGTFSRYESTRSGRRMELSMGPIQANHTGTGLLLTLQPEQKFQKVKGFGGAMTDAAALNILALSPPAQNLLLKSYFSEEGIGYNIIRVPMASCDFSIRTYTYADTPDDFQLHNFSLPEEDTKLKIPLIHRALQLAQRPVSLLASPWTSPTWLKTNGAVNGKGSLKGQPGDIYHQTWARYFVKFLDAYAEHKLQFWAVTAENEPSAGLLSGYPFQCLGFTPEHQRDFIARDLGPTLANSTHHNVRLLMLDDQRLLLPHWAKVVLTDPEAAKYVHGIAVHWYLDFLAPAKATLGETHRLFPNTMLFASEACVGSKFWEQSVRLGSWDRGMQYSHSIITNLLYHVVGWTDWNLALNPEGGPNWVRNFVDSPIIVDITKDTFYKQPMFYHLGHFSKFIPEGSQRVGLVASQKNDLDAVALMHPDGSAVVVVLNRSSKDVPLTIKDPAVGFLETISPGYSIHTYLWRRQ
In short: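 Compounds titrated from 0.6 nM upwards against 0.2 nM enzyme in pH 5.9 citric acid/KH2PO4, taurocholate, tween-20; blue fluorogenic substrate 80 uM, 40 min room temperature, stopped and read Ex 365/Em 440 for AC50.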

[2] = AP1 Signaling Pathway (AID 357; active = well fitted curve in either direction with a large enough effect, not every such curve was filed as active;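 note: ME-180 reporter cells stimulated with EGF at its EC50 level; % is set by controls: 0 for no effect and ±100 for the full control effect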); details: ME-180 AP-1-bla reporter, EGF-induced, beta-lactamase ratio, 5 h; at 7.69 µM (top of the series) unless noted
In short: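 AP-1-bla ME-180 cells, Opti-MEM + 0.5% dialyzed FBS, plated overnight 37 °C. Cpd titration + EC50 EGF, 5 h 37 °C. CCF4 2.5 h RT; ex 405, em 460/530 ratio → %activity, AC50.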

[3] = target: Cytochrome P450 1A2 (Homo sapiens) (UniProt P05177); test: p450-cyp1a2 (AID 410; calls by dose curve; note: potency is the fitted concentration of half-maximal effect); details: recombinant CYP1A2, luciferin-ME demethylation, luminescence; series mostly up to 57 µM
Sequence of Cytochrome P450 1A2 (Homo sapiens) (P05177 whole entry, looked up): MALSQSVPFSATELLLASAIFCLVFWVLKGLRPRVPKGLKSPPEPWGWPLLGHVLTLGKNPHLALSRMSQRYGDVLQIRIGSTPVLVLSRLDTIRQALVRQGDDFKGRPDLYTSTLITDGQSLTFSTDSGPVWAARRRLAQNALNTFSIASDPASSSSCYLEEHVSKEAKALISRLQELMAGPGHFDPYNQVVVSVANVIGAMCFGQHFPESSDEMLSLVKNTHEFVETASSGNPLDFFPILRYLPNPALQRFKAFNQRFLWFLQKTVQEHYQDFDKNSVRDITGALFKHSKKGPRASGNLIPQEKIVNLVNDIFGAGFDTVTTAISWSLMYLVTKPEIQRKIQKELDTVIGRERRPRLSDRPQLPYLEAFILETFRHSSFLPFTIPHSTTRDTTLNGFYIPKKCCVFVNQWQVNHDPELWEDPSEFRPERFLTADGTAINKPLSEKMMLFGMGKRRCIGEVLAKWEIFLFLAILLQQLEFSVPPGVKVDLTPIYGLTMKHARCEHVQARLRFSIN
In short: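 Inhibition was calculated relative to 57 uM furafylline (full inhibition). The reaction used human CYP1A2 at 20nM with Luciferin-ME at its Km, 100uM, driven by an NADPH-regenerating system for 60 min at room temperature.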

[4] = NFAT Signaling Pathway (AID 444; active = well fitted curve in either direction with a large enough effect, not every such curve was filed as active;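 note: carbachol stimulus at about its EC50 of 1 µM final; % is set by controls: 0 for no effect and ±100 for the full control effect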); details: Jurkat NFAT-bla M1, carbachol, beta-lactamase ratio, 5 h; at 7.69 µM (top of the series) unless noted
In short: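 Read-out: CCF4 FRET ratio (460 nm/530 nm) after 1 h RT dye loading, used for %activity and AC50 from titration series. Cells: Jurkat NFAT-β-lactamase/M1 line, treated with compound plus 1 uM carbachol for 5 h, 37 °C.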

[5] = Stat Signaling Pathway (AID 446; active = well fitted curve in either direction with a large enough effect, not every such curve was filed as active;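 note: ME-180 cervical cancer cells given 40 pM IL-6 alongside compound; SIE-controlled beta-lactamase reporter measured as 460/530 nm FRET emission ratio; % is set by controls: 0 for no effect and ±100 for the full control effect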); details: ME-180 SIE beta-lactamase reporter, IL-6 stimulated, 5 h; at 7.69 µM (top of the series) unless noted
In short: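 ME-180 cells carrying a SIE-driven beta-lactamase reporter are stimulated with 40 pM IL-6 for 5 h at 37C in the presence of compound. The 460/530 nm FRET substrate ratio is read after 2.5 h at RT. Data are normalised to 300 pM IL-6 and to 125 nM JAK inhibitor controls.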

[6] = target: Glucocorticoid receptor (Homo sapiens) (UniProt P04150); test: GR-GFP Redistribution (AID 450;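 active = compounds whose dose series gives a full or clear partial fitted curve of increased nuclear translocation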; note: potency is the fitted concentration of half-maximal effect); details: U2OS GR-GFP nuclear translocation, laser cytometry, 2 h
Sequence of Glucocorticoid receptor (Homo sapiens) (P04150 whole entry, looked up, the tested form may be a part): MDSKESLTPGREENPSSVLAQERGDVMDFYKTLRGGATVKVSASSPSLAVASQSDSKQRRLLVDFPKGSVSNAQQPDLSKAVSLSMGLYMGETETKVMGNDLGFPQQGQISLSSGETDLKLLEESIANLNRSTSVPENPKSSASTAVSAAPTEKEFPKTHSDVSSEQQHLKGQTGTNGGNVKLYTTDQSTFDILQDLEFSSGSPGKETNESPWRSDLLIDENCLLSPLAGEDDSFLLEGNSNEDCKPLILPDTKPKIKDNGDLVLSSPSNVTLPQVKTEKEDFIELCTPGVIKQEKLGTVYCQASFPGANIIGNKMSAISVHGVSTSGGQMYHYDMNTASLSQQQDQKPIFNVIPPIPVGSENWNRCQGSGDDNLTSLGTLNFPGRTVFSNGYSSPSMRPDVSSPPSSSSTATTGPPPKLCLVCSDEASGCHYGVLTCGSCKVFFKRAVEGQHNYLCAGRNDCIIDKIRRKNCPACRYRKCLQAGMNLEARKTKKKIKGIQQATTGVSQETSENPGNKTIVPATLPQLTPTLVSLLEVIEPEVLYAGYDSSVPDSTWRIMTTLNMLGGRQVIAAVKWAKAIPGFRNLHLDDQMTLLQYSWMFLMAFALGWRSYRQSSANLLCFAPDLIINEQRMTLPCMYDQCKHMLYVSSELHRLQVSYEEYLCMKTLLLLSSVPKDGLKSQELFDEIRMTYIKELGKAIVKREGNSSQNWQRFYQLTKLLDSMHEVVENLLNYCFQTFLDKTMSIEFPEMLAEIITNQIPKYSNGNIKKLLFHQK

[7] = target: Glucocorticoid receptor (Homo sapiens) (UniProt P04150); test: GR-EFC Redistribution (AID 451; calls by dose curve; note: potency is the fitted concentration of half-maximal effect); details: CHO-K1 GR-EFC translocation, beta-gal luminescence, 2 h
In short: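 Translocation of GR-ED fusion to nuclear EA restores b-gal, read by luminescence after 1 h room-temperature detection. Engineered CHO-K1 biosensor cells, 1,000/well, exposed 2 h at 37 C to titrations up to 46 uM final.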

[8] = target: Mitogen-activated protein kinase 10 (Mus musculus) (UniProt Q61831); test: JNK3 AlphaScreen Assay (AID 530; active = well fitted curve in either direction with a large enough effect, not every such curve was filed as active;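 note: kinase came from lysate of stimulated human HepG2 cells; signal reports phosphorylation of biotinylated GST-cJun 1-79 at Ser73 with 10 µM ATP; % is set by controls: 0 for no effect and ±100 for the full control effect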); details: JNK3 lysate, c-Jun phosphorylation; series mostly up to 57.1 µM
In short: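 Room-temperature AlphaScreen kinase assay; pre-activated HepG2 lysate as JNK3 source, biotin-GST-cJun(1-79) substrate, 10 uM ATP, compound 15 min preincubation.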

[9] = target: 3',5'-cyclic-AMP phosphodiesterase 4B (Homo sapiens) (UniProt Q07343); test: qHTS Assay for Inhibitors of PDE-IV (AID 607; active = well fitted activation curve with a large enough effect in the main read-out, with a control signal flat, not every such curve was filed as active; note: % of control where 0% means no effect); details: HEK293 ACTOne CNG channel cells, membrane potential fluorescence; series mostly up to 22.9 µM
Sequence of 3',5'-cyclic-AMP phosphodiesterase 4B (Homo sapiens) (Q07343 whole entry, looked up): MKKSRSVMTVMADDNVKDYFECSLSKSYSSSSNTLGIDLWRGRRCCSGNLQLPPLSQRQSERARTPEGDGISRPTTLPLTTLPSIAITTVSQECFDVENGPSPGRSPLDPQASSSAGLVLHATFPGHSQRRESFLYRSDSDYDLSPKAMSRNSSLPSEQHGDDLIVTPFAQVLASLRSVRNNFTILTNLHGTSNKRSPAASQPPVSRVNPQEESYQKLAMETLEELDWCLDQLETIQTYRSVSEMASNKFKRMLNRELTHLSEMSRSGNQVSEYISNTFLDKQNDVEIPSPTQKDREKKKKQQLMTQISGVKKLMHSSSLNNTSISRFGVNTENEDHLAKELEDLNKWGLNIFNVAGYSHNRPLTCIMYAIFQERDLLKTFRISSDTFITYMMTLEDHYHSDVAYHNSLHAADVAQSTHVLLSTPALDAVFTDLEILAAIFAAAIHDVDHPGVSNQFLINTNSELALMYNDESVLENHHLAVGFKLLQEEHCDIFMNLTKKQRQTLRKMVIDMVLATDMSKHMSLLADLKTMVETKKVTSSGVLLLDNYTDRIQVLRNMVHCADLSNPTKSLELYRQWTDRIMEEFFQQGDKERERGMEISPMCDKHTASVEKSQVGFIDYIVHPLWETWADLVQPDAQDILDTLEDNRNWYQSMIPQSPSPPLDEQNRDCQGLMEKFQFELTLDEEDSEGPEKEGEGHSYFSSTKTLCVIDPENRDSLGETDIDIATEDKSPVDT
In short: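 HEK293 ACTOne cells with CNG channel (1000/well), endogenous PDE4; membrane potential dye, compounds up to 22.9 uM final. Fluorescence Ex 535/Em 590; RO 20-1724 (100 uM final) as reference.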

[10] = target: Cytochrome P450 3A4 (Homo sapiens) (UniProt P08684); test: qHTS Assay for Inhibitors and Substrates of Cytochrome P450 3A4 (AID 884); details: recombinant CYP3A4, Luciferin-PPXE luminescence; series mostly up to 57.1 µM; note: potency is the fitted concentration of half-maximal effect; nearly all actives have a fitted effect of over 50% in size
Sequence of Cytochrome P450 3A4 (Homo sapiens) (P08684 whole entry, looked up): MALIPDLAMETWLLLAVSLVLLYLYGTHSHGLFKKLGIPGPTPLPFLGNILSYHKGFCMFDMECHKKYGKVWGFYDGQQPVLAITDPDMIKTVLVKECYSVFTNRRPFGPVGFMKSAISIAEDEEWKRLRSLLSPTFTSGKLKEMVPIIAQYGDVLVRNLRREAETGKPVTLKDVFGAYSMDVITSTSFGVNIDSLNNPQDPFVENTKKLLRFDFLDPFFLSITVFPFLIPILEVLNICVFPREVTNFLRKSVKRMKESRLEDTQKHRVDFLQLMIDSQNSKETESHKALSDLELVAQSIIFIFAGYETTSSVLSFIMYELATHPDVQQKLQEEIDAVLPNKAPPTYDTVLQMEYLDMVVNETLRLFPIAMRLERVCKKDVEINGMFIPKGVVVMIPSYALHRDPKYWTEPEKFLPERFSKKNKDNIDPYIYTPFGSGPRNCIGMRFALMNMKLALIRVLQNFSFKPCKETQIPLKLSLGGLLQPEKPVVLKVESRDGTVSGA
In short: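 20 nM human CYP3A4 with 25 uM Luciferin-PPXE (at KM) in 200 mM KPO4, preincubated 10 min with compound; NADPH regeneration started a 60 min RT reaction. Luciferin detected by luminescence, normalized to 57 uM ketoconazole as full inhibition.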

[11] = target: Cytochrome P450 3A4 (Homo sapiens) (UniProt P08684); test: qHTS Assay for Activators of Cytochrome P450 3A4 (AID 885); details: recombinant CYP3A4, Luciferin-PPXE luminescence, 60 min; series mostly up to 57.1 µM; note: nearly all actives have a fitted effect of over 65% in size
In short: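 Human CYP3A4 (20 nM) with Luciferin-PPXE at 25 uM (its KM) in 200 mM KPO4; 10 min compound preincubation, then NADPH regeneration and 60 min reaction at RT. Luciferin read by luminescence; normalized to 57 uM ketoconazole full inhibition.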

[12] = target: Cytochrome P450 2C19 (Homo sapiens) (UniProt P33261); test: qHTS Assay for Inhibitors and Substrates of Cytochrome P450 2C19 (AID 899); details: recombinant CYP2C19, luciferin-H EGE luminescence; series mostly up to 57.1 µM; note: potency is the fitted concentration of half-maximal effect; nearly all actives have a fitted effect of over 60% in size
Sequence of Cytochrome P450 2C19 (Homo sapiens) (P33261 whole entry, looked up): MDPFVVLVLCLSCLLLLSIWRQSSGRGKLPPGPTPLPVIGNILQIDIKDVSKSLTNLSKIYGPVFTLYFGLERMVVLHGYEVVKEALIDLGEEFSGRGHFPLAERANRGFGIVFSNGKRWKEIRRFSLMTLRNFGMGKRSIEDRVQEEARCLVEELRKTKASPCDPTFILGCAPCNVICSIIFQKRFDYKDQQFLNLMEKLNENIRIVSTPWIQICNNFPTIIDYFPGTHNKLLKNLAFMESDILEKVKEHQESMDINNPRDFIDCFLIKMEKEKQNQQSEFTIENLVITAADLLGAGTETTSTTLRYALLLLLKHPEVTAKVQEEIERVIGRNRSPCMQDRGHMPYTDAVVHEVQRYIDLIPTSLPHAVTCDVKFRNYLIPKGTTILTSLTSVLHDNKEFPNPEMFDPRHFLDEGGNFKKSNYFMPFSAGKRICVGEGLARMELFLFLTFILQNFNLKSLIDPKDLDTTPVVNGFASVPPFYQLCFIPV
In short: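 5nM enzyme + 10uM Luciferin-H EGE (=KM), 50mM KPO4; cpd pin-transferred, 10 min 37C; NADPH regen, 60 min 37C; stopped w/ luciferin detection reagent, 20 min; luminescence. Normalized to 57uM ketoconazole (AC100).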

[13] = target: Dual specificity protein kinase CLK4 (Homo sapiens) (UniProt Q9HAZ1); test: qHTS Assay for Inhibitors of CDC-like Kinase 4 (ADP-Glo Assay) (AID 1771); details: recombinant CLK4, ADP-Glo luminescence; series mostly up to 80 µM; note: potency is the fitted concentration of half-maximal effect; nearly all actives have a fitted effect of over 70% in size
Sequence of Dual specificity protein kinase CLK4 (Homo sapiens) (Q9HAZ1 whole entry, looked up): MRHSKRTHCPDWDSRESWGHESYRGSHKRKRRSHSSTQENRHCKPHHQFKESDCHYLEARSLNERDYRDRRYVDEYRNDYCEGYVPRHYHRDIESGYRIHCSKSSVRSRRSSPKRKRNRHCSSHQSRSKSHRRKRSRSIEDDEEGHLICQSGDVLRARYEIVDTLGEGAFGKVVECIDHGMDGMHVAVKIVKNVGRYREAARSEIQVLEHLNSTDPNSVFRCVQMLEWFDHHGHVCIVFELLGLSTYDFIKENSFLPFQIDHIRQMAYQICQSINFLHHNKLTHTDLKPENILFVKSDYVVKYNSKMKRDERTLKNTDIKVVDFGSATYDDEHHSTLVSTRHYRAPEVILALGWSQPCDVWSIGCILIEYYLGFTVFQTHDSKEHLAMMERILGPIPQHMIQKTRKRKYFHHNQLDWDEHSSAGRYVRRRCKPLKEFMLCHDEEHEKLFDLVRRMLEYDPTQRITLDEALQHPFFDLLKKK
In short: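 Kinase reaction: Clk4 at 25 nM, RS repeat peptide substrate at 100 uM, ATP at 1 uM, 1 hr, room temperature. Product ADP detected as luciferase signal via ADP-Glo.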

[14] = target: Ubiquitin carboxyl-terminal hydrolase 1 (Homo sapiens) (UniProt O94782); test: Inhibitors of USP1/UAF1: Pilot qHTS (AID 504865); details: purified USP1/UAF1, Ub-rhodamine cleavage fluorescence; series mostly up to 54.9 µM;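 note: rhodamine fluorescence freed from ubiquitin-rhodamine substrate followed over time; top concentration of the series differs between compounds; % is set by controls: 0 for no effect and ±100 for the full control effect; nearly all actives have a fitted effect of over 35% in size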
Sequence of Ubiquitin carboxyl-terminal hydrolase 1 (Homo sapiens) (O94782 whole entry, looked up): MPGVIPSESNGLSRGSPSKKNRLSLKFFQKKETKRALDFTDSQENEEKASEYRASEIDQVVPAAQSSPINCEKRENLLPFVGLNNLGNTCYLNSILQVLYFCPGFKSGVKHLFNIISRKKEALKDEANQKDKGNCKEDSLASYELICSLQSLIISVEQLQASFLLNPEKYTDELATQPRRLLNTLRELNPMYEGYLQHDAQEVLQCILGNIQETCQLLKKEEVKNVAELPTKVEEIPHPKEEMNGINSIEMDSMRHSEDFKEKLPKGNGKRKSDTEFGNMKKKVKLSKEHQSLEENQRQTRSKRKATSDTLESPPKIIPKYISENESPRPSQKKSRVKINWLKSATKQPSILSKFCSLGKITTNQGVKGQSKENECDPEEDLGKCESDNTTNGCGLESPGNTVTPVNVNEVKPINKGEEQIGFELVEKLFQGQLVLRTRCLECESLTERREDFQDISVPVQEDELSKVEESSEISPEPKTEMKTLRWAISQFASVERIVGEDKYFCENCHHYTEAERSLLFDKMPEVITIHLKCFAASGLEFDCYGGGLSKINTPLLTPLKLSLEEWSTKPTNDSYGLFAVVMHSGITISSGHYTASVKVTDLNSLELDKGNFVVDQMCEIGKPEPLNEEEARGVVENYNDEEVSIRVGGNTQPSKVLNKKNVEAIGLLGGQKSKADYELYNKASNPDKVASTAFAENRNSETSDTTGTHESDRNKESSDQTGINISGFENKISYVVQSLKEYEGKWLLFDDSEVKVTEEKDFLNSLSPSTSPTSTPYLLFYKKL
In short: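 Kinetic fluorescence assay: 1nM USP1/UAF1, 15 min compound preincubation, then 150nM Ub-Rho; 480/540 nm.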

[15] = Primary qHTS for small molecule stabilizers of the endoplasmic reticulum resident proteome: Secreted ER Calcium Modulated Protein (SERCaMP) assay (AID 1508630); details: SH-SY5Y GLuc-SERCaMP (Gaussia luciferase released on ER calcium loss) secretion, thapsigargin, luminescence; series mostly up to 38.4 µM; note: % is set by controls: 0 for no effect and ±100 for the full control effect
In short: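 GLuc-SERCaMP-expressing SH-SY5Y cells, pretreated 16 h with compound, are challenged with thapsigargin to empty ER calcium stores; after 4 h, coelenterazine is added directly to the medium and luminescence is imaged.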

[16] = target: Dual specificity protein kinase CLK4 (Homo sapiens) (UniProt Q9HAZ1); test: qHTS Assay for Inhibitors of CDC-like Kinase 4 (ADP-FP Assay) (AID 1795); details: Transcreener ADP fluorescence polarization; series mostly up to 50 µM;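 note: recombinant human CLK4 phosphorylating RS repeat peptide at 1 µM ATP; % is set by controls: 0 for no effect and ±100 for the full control effect; nearly all actives have a fitted effect of over 60% in size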
In short: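 Inhibition of ADP formation by 6.25 nM Clk4 is measured using 1 uM ATP and 100 uM RS repeat peptide over one hour. Produced ADP displaces a fluorescent tracer from antibody, lowering polarization.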

[17] = qHTS Assay for Identification of Small Molecule Agonists for Hypoxia Response Element Signaling Pathway (AID 914; active = well fitted activation curve with a large enough effect in the signal ratio, with a control signal flat, not every such curve was filed as active; the % refers to the signal ratio; note: % of control where 0% means no effect); details: ME-180 (cervical carcinoma) HRE-bla reporter, beta-lactamase ratio, CoCl2, 17 h; activation: active compounds read high
In short: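 A beta-lactamase reporter under hypoxia response element control in ME-180 cells served as the system. Compound titrations plus EC50 CoCl2 ran 17 h at 37 degrees Celsius; AC50 values were fitted from %Activity.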

[18] = target: Cytochrome P450 2C9 (Homo sapiens) (UniProt P11712); test: qHTS Assay for Inhibitors and Substrates of Cytochrome P450 2C9 (AID 883); details: recombinant CYP2C9, luciferin-H luminescence, 60 min; series mostly up to 57.1 µM; note: % is set by controls: 0 for no effect and ±100 for the full control effect; nearly all actives have a fitted effect of over 60% in size
In short: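 Inhibition of CYP2C9 is scored as loss of luminescence, with 57uM sulphaphenazole defining 100% inhibition. Substrate Luciferin-H is used at 100uM, equal to its KM; enzyme at 10nM in 25mM KPO4, 60 min at 37C with NADPH regeneration.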

Cc1ccccc1-c1nccc(NCc2cccnc2)n1
active: Potency [3] 0.2 µM | Potency [10] 3.98 µM | Potency [12] 5.01 µM | Potency [13] 28.2 µM
inactive: Potency [1] > 11.4 µM | activity change, negative = inhibition [2] 13% | activity change, negative = inhibition [4] 3.23% | activity, negative = inhibition [5] -15.6% | Potency [6] > 46 µM | Potency [7] > 46 µM | Potency [8] | Potency [9] | Potency [11] | Potency [14] | outcome [15]

COc1ccccc1-c1nc(NCCN2CCOCC2)c2ccccc2n1
inactive: Potency [1] > 11.4 µM | activity change, negative = inhibition [2] 7.09% | activity change, negative = inhibition [4] -28.2% | activity, negative = inhibition [5] 29.7% | Potency [6] > 46 µM | Potency [7] > 46 µM | Potency [8] | Potency [9] | Potency [11] | Potency [16] | Potency [14] | outcome [15]
active: Potency [3] 7.94 µM

COc1cccc(-c2cncnc2NCc2cnc(C)cn2)c1
active: Potency [3] 12.6 µM | Potency [10] 1.58 µM
inactive: Potency [1] > 11.4 µM | activity change, negative = inhibition [2] -11.3% | activity change, negative = inhibition [4] 8.15% | activity, negative = inhibition [5] 7.19% | Potency [6] > 46 µM | Potency [7] > 46 µM | Potency [8] | Potency [9] | Potency [11] | Potency [16] | Potency [14] | outcome [15]

COc1ccc2[nH]cc(CCNc3ncncc3-c3cccnc3)c2c1
active: Potency [3] 0.316 µM | Potency [10] 0.794 µM | Potency [12] 3.16 µM
inactive: Potency [1] > 11.4 µM | activity change, negative = inhibition [2] 9.96% | activity change, negative = inhibition [4] 3.23% | activity, negative = inhibition [5] 2.25% | Potency [6] > 46 µM | Potency [7] > 46 µM | Potency [8] | Potency [9] | Potency [11] | Potency [16] | Potency [14] | outcome [15]

Clc1ccccc1-c1nccc(NCCN2CCOCC2)n1
active: Potency [3] 2 µM | Potency [12] 5.01 µM
inactive: Potency [1] > 11.4 µM | activity change, negative = inhibition [2] 4.13% | activity change, negative = inhibition [4] 3.47% | activity, negative = inhibition [5] 5.58% | Potency [6] > 46 µM | Potency [7] > 46 µM | Potency [8] | Potency [9] | Potency [11] | Potency [16] | Potency [14] | outcome [15]

c1cncc(CNc2cc(-c3ccoc3)ncn2)c1
inactive: Potency [1] > 11.4 µM | activity change, negative = inhibition [2] 0.0422% | activity change, negative = inhibition [4] -10.4% | activity, negative = inhibition [5] 11.8% | Potency [6] > 46 µM | Potency [7] > 46 µM | Potency [8] | Potency [9] | Potency [11] | activation [17] 0.531% | Potency [16] | Potency [14] | outcome [15]
active: Potency [3] 3.16 µM

CNc1nc(-c2ccc(C(=O)N(C)C)cc2)nc2ccccc12
inactive: activity change, negative = inhibition [2] 7.59% | activity change, negative = inhibition [4] 23.4% | activity, negative = inhibition [5] -0.956% | Potency [6] > 46 µM | Potency [7] > 46 µM | Potency [8] | Potency [9] | Potency [14] | outcome [15]
active: Potency [13] 28.2 µM

N#Cc1ccccc1-c1ccc2ncnc(NCCN3CCOCC3)c2c1
active: Potency [3] 10 µM
inactive: Potency [1] > 11.4 µM | activity change, negative = inhibition [2] 1.67% | activity change, negative = inhibition [4] -6.3% | activity, negative = inhibition [5] 0.199% | Potency [6] > 46 µM | Potency [7] > 46 µM | Potency [8] | Potency [9] | Potency [11] | Potency [16] | Potency [14] | outcome [15]

Cc1noc(C)c1-c1nccc(NCCN2CCOCC2)n1
inactive: Potency [1] > 11.4 µM | activity change, negative = inhibition [2] -1.23% | activity change, negative = inhibition [4] -8.35% | activity, negative = inhibition [5] 2.66% | Potency [6] > 46 µM | Potency [7] > 46 µM | Potency [8] | Potency [9] | Potency [11] | Potency [16] | Potency [14] | outcome [15]
active: Potency [3] 7.94 µM

Cn1cc(-c2nc3cncnc3n(C3CC3)c2=O)c2ccccc21
inactive: Potency [1] > 11.4 µM | activity change, negative = inhibition [2] -14.5% | activity change, negative = inhibition [4] 9.91% | activity, negative = inhibition [5] -6.67% | Potency [6] > 9.22 µM | Potency [7] > 46 µM | Potency [8] | Potency [9] | Potency [11] | Potency [16] | Potency [14] | outcome [15]
active: Potency [3] 0.2 µM

COc1ccccc1CNc1cc(-c2ccccc2OC)ncn1
active: Potency [3] 2.51 µM | Potency [12] 1.58 µM
inactive: Potency [1] > 11.4 µM | activity change, negative = inhibition [2] -14.2% | activity change, negative = inhibition [4] -2.18% | activity, negative = inhibition [5] -12.6% | Potency [6] > 46 µM | Potency [7] > 46 µM | Potency [8] | Potency [9] | activity change, negative = inhibition [18] 31.3% [at 2.29 µM] | Potency [11] | Potency [16] | Potency [14] | outcome [15]

CS(=O)(=O)Nc1cccc(-c2cncnc2-n2ccnc2)c1
inactive: Potency [1] > 11.4 µM | activity change, negative = inhibition [2] 7.32% | activity change, negative = inhibition [4] 14.5% | activity, negative = inhibition [5] 14.6% | Potency [6] > 46 µM | Potency [7] > 46 µM | Potency [8] | Potency [9] | Potency [11] | Potency [16] | Potency [14] | outcome [15]
active: Potency [3] 15.8 µM | Potency [10] 7.94 µM
